Among all 5,500 compounds or so, about 2,000 (36%) were called active. About 18% were inconclusive and are not listed. Cut-off read from the data, not from the text of the source: active = normalized growth mostly below about 0.91 (no sharp cut-off); inconclusive = no clear call, values can overlap the other calls; inactive = mostly above about 0.92. This is one part of the list.
Experiment: chemical genetic growth profiling, strain panel (AID 1159580);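 note: tested at 20 µM; growth read once vehicle control cultures reached saturation at 30 °C; 1 = growth at the plate median or of vehicle wells; lower values mean less growth of the strain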
Conditions: S. cerevisiae deletion strains, growth OD

Measured: normalized growth

O=c1c2ccccc2oc2ccccc12
active: locus YBR009C, strain hhf1, stronger effect = lower value 0.854 | locus YBR231C, strain swc5, stronger effect = lower value 0.858 | locus YBR279W, strain paf1, stronger effect = lower value 0.922 | locus YCL011C, strain gbp2, stronger effect = lower value 0.907 | locus YCL016C, strain dcc1, stronger effect = lower value 0.869 | locus YCL061C, strain MRC1, stronger effect = lower value 0.917 | locus YDR137W, strain rgp1, stronger effect = lower value 0.794 | locus YDR195W, strain ref2 1.33 [resistant] | locus YDR392W, strain spt3, stronger effect = lower value 0.495 | locus YEL003W, strain gim4, stronger effect = lower value 0.906 | locus YEL061C, strain CIN8 (second series), stronger effect = lower value 0.879 | locus YER155C, strain BEM2 (second series), stronger effect = lower value 0.386 | locus YGL240W, strain doc1, stronger effect = lower value 0.84 | locus YGL253W, strain hxk2, stronger effect = lower value 0.859 | locus YHR013C, strain ard1, stronger effect = lower value 0.738 | locus YHR030C, strain SLT2, stronger effect = lower value 0.813 | locus YHR079C, strain IRE1, stronger effect = lower value 0.822 | locus YHR142W, strain chs7, stronger effect = lower value 0.766 | locus YJL095W, strain BCK1 (second series), stronger effect = lower value 0.853 | locus YJL095W, strain BCK1, stronger effect = lower value 0.857 | locus YJL164C, strain tpk1, stronger effect = lower value 0.891 | locus YJL166W, strain qcr8, stronger effect = lower value 0.879 | locus YJR066W, strain TOR1, stronger effect = lower value 0.8 | locus YKL160W, strain elf1, stronger effect = lower value 0.879 | locus YLL001W, strain dnm1, stronger effect = lower value 0.884 | locus YLR221C, strain rsa3, stronger effect = lower value 0.87 | locus YLR262C, strain YPT6 (second series), stronger effect = lower value 0.769 | locus YLR320W, strain mms22, stronger effect = lower value 0.697 | locus YNL071W, strain lat1, stronger effect = lower value 0.737 | locus YNL248C, strain rpa49, stronger effect = lower value 0.511 | locus YOR001W, strain rrp6, stronger effect = lower value 0.88 | locus YOR083W, strain WHI5, stronger effect = lower value 0.814 | locus YOR231W, strain MKK1, stronger effect = lower value 0.836 | locus YOR270C, strain vph1, stronger effect = lower value 0.611 | locus YOR290C, strain snf2, stronger effect = lower value 0.792 | locus YPL051W, strain arl3, stronger effect = lower value 0.859 | locus YPL078C, strain atp4, stronger effect = lower value 0.842 | locus YPL106C, strain sse1, stronger effect = lower value 0.759
inactive: locus YAL021C, strain ccr4, stronger effect = lower value 0.938 | locus YAL026C, strain drs2, stronger effect = lower value 0.912 | locus YAL030W, strain snc1, stronger effect = lower value 0.948 | locus YBL061C, strain skt5, stronger effect = lower value 0.922 | locus YBR023C, strain chs3, stronger effect = lower value 0.916 | locus YBR171W, strain sec66, stronger effect = lower value 0.897 | locus YCL069W, strain vba3, stronger effect = lower value 0.961 | locus YCR088W, strain abp1, stronger effect = lower value 0.964 | locus YDL005C, strain med2, stronger effect = lower value 0.946 | locus YDL040C, strain nat1, stronger effect = lower value 0.946 | locus YDR001C, strain nth1, stronger effect = lower value 0.953 | locus YDR069C, strain doa4, stronger effect = lower value 0.927 | locus YDR159W, strain sac3, stronger effect = lower value 0.989 | locus YDR297W, strain sur2, stronger effect = lower value 0.945 | locus YDR334W, strain swr1, stronger effect = lower value 0.929 | locus YDR335W, strain msn5, stronger effect = lower value 0.946 | locus YEL037C, strain rad23, stronger effect = lower value 0.944 | locus YER015W, strain faa2, stronger effect = lower value 0.954 | locus YER016W, strain bim1, stronger effect = lower value 0.95 | locus YER111C, strain swi4, stronger effect = lower value 0.937 | locus YFR010W, strain ubp6, stronger effect = lower value 0.915 | locus YGL167C, strain pmr1, stronger effect = lower value 0.931 | locus YGL173C, strain kem1, stronger effect = lower value 0.907 | locus YGL227W, strain vid30, stronger effect = lower value 0.95 | locus YHR027C, strain rpn1, stronger effect = lower value 0.944 | locus YJL092W, strain hpr5, stronger effect = lower value 0.945 | locus YJL115W, strain asf1, stronger effect = lower value 0.953 | locus YJL129C, strain trk1, stronger effect = lower value 0.976 | locus YJL154C, strain vps35, stronger effect = lower value 0.964 | locus YJL187C, strain SWE1, stronger effect = lower value 0.935 | locus YKR026C, strain gcn3, stronger effect = lower value 0.949 | locus YKR091W, strain srl3, stronger effect = lower value 0.956 | locus YLL026W, stronger effect = lower value 0.951 | locus YLL041C, strain sdh2, stronger effect = lower value 0.952 | locus YLR027C, strain aat2, stronger effect = lower value 0.932 | locus YLR113W, strain HOG1, stronger effect = lower value 0.941 | locus YLR258W, strain gsy2, stronger effect = lower value 0.916 | locus YLR342W, strain FKS1, stronger effect = lower value 0.963 | locus YLR357W, strain rsc2, stronger effect = lower value 1.06 | locus YLR370C, strain arc18, stronger effect = lower value 0.952 | locus YLR384C, strain iki3, stronger effect = lower value 0.921 | locus YML120C, strain ndi1, stronger effect = lower value 0.915 | locus YMR058W, strain fet3, stronger effect = lower value 0.918 | locus YMR125W, strain sto1, stronger effect = lower value 0.918 | locus YMR129W, stronger effect = lower value 0.946 | locus YMR205C, strain PFK2, stronger effect = lower value 0.913 | locus YMR231W, strain pep5, stronger effect = lower value 0.947 | locus YNL183C, strain NPR1, stronger effect = lower value 0.841 | locus YNL209W, strain ssb2, stronger effect = lower value 0.93 | locus YNL322C, strain KRE1 (second series), stronger effect = lower value 0.965 | locus YNR049C, strain mso1, stronger effect = lower value 0.961 | locus YOR070C, strain gyp1, stronger effect = lower value 0.934 | locus YOR080W, strain dia2, stronger effect = lower value 0.966 | locus YOR106W, strain vam3, stronger effect = lower value 0.88 | locus YOR265W, strain rbl2, stronger effect = lower value 0.936 | locus YPL240C, strain hsp82, stronger effect = lower value 0.969 | locus YPL256C, strain CLN2, stronger effect = lower value 0.876
